MCL1 BIM primary: inhibitors of MCL1 binding to BIM-BH3, primary screen, biochemical, fluorescence polarization. AID 2057, 2009. Induced myeloid leukemia cell differentiation protein Mcl-1 (Homo sapiens), Q07820. inhibition, % at 10.9 µM. GST-MCL1 / FITC-Bim-BH3 fluorescence polarization. 320,000 tested, 0.68% active;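 active = inhibition above the mean inhibition of all tested compounds plus 3 SD, set per campaign, cut at about 40% in these data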;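 note: 0% = DMSO wells and 100% = unlabeled Bim-BH3 peptide control; higher means more loss of mP so more displacement of Bim peptide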
Target sequence (Q07820 whole entry, looked up): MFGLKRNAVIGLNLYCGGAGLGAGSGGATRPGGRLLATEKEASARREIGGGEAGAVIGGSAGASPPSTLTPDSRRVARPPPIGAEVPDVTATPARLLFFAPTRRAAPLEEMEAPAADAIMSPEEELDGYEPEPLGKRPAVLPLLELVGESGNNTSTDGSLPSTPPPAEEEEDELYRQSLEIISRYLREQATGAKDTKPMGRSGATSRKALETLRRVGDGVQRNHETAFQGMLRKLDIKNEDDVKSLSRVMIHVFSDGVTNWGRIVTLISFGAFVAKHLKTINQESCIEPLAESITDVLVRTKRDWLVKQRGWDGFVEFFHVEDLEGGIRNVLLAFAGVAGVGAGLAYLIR
L929 necroptosis: inhibitors of zVAD-triggered necroptosis, primary screen, L929 cells; 220,000 tested, 0.38% active; viability rescue, % at 10 µM; AID 1377, 2008; L929 zVAD necroptosis rescue, ATP luminescence, 24 h; with zVAD 60 µM;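 active = activation, scaled between plate controls, above about 75%, limit read from the data; inactive = activation under that limit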;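 note: 0% = zVAD with DMSO and 100% = DMSO alone without zVAD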
Mcl1-Bid inh: Mcl-1/Bid binding inhibitors, primary screen, biochemical, TR-FRET, 1536-well; Induced myeloid leukemia cell differentiation protein Mcl-1 (Homo sapiens), Q07820; TR-FRET Mcl-1/Bid-Dy647 peptide binding; inhibition, % at 21.7 µM; 220,000 tested, 0.97% active; AID 1021, 2008;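 active = compounds that cut the binding signal by more than half at the single screening dose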;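 note: His-tagged Mcl-1 with europium anti-His antibody binding Bid BH3 peptide; 0% = Mcl-1 plus peptide wells and 100% = peptide-only wells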
TNF death inh: inhibitors of TNF-alpha triggered necroptosis, primary screen, cell-based, Jurkat FADD-/-, single concentration. Jurkat FADD-/- TNF necroptosis rescue, ATP luminescence, 24 h; 0 = TNF only, 100 = no-TNF cells. activation (protection from cell death), % at 10 µM. 220,000 tested, 0.068% active;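 active = activation, meaning protection from cell death, of at least 50% relative to plate controls; inactive = activation below 50%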;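 note: necroptosis triggered by 40 ng/mL TNF-alpha added together with compound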
Bim-Mcl-1: inhibitors of Bim peptide binding to Mcl-1, primary screen, biochemical, bead-based flow cytometry, multiplex; 190,000 tested, 0.1% active; Induced myeloid leukemia cell differentiation protein Mcl-1 (Homo sapiens), Q07820; inhibition, % at 10 µM; Bim peptide-Mcl-1 binding; AID 1009, 2008; in the data active = inhibition above about 40%;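 note: 0% = no compound tracer wells and 100% = peptide blocker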
Mcl1-Noxa inh: Mcl-1/Noxa binding inhibitors, primary screen, biochemical, TR-FRET, 1536-well | Induced myeloid leukemia cell differentiation protein Mcl-1 (Homo sapiens), Q07820 | 220,000 tested, 1.5% active | inhibition, % at 21.7 µM | TR-FRET Mcl-1/Noxa peptide binding, 2 h;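 active = compounds that cut the protein-peptide binding signal by more than 50% relative to plate controls in a single-dose test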;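 note: His-tagged Mcl-1 with rhodamine Noxa BH3 peptide and terbium anti-His antibody; 0% = Mcl-1 plus Noxa peptide wells and 100% = peptide-only wells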
zVAD death conf: inhibitors of zVAD-triggered necroptosis in L929, confirmation, L929 cells, duplicate runs; shares compounds with L929 necroptosis; L929 zVAD-induced necroptosis rescue, ATP luminescence, 24 h; activation (protection from necroptosis), % at 10 µM; 760 tested, 16% active; AID 463117, 2010;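 active = mean protection from necroptosis of at least 50% over duplicate tests; inactive = mean protection below 50%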;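 note: 0% = cells with zVAD alone and 100% = vehicle cells without zVAD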
The depositor's hits bear a star; · = no result shown. Rows were chosen to be rich in hits. Some 2.4% of all compounds tested hit in one or more screens of this group.

SMILES	MCL1 BIM primary	L929 necroptosis	Mcl1-Bid inh	TNF death inh	Bim-Mcl-1	Mcl1-Noxa inh	zVAD death conf
Oc1c(Br)cc(C2N=C(c3ccccc3)NO2)cc1Br (stereo not given)	10	80*	12	0	-3	13	4
Cc1ccc(C(=O)NCCc2csc(-c3cccnc3)n2)cc1	7	10	-10	0	-1	-10	·
Cc1csc2nc(COC(=O)c3ccc(Cl)c([N+](=O)[O-])c3)cc(=O)n12	7	·	·	·	·	·	·
CCOCCCn1c(=S)[nH]c2cc(C(=O)NC3CCCCC3C)ccc2c1=O (stereo not given)	-1	·	·	·	·	·	·
CC(=O)Nc1cccc(-c2csc(Nc3ncccn3)n2)c1	·	80*	-30	6	-1	29	5
CCNC(=O)NC(=O)C(C)OC(=O)c1ccc(-n2nc(SC)sc2=S)cc1 (stereo not given)	4	82*	-22	3	-3	17	39
Cc1cccc(OCCCC(=O)Nc2nccs2)c1	10	89*	·	9	·	·	3
CC1OC23CCCCC2C(C#N)(C(=N)O3)C1(C#N)C#N (stereo not given)	21	0	-15	-3	2	7	·
NC(=O)c1ccc(-n2c(CCC(=O)O)ccc2-c2cccs2)cc1	0	0	-67	-1	3	23	·
CCCCOc1ccc(NC(=O)CN2CCN(Cc3ccccc3)CC2)cc1	2	·	·	·	·	·	·
COc1ccc(/C=N/Nc2ccccn2)cc1OC	12	88*	-106	53*	·	7	89*
COC(C(=O)Nc1ccc(F)cc1F)c1ccccc1 (stereo not given)	6	83*	1	97*	0	13	40
CCN1CCN(Cc2ccc(NC(=O)c3ccc(C)c(NC(=O)c4nccnc4N)c3)cc2C(F)(F)F)CC1	-2	80*	-12	21	·	22	79*
c1ccc(-n2cnc3cc(NCc4ccncc4)ccc32)cc1	19	83*	-65	1	-1	8	58*
COc1cc(/C=C2/SC(=S)N(Cc3ccccc3)C2=O)ccc1OCC(=O)O	1	·	·	·	·	·	·
COc1ccc(C(=O)Nc2ccccc2C(=O)N2CCOCC2)cc1	-7	·	·	·	·	·	·
S=C(NCCc1ccc(Cl)cc1)NC1CC1	10	92*	-42	0	-3	12	6
C=CCNc1nc(C2(C)CC3(CC(C)OC3=O)C(=O)O2)cs1 (stereo not given)	0	2	-27	1	-7	-22	·
O=C(CN1C(=O)COc2ccccc21)Nc1ccc(N2CCOCC2)cc1	9	·	·	·	·	·	·
COc1ccc(/C=C(\C#N)c2nc3ccc(C)cc3[nH]2)cc1Oc1ccc(C(F)(F)F)cc1[N+](=O)[O-]	-13	0	-12	-2	0	0	·
O=C(CSc1nnnn1-c1ccc(O)cc1)Nc1ccc(N2CCOCC2)c(Cl)c1	3	76*	-10	5	0	3	75*
CC(=O)c1ccc2noc(-c3ccccc3)c2c1	-2	76*	-2	1	0	20	2
COC(=O)c1ccc(NC(=O)CSC2=NCCN2)cc1	7	92*	-4	-8	-1	21	12
O=C(COC(=O)CNC(=O)c1ccc(Cl)cc1Cl)NC(=O)NC1CCCCC1	-2	·	·	·	·	·	·
O=C(c1ccco1)N1CCN(C(=O)c2ccc(COc3ccc(Cl)cc3Cl)o2)CC1	12	86*	·	-11	·	·	35
SMILES	MCL1 BIM primary	L929 necroptosis	Mcl1-Bid inh	TNF death inh	Bim-Mcl-1	Mcl1-Noxa inh	zVAD death conf
CC(=O)N1CC=C2C(C#N)=C(N)C(C#N)(C#N)C(C)C2C1 (stereo not given)	23	3	-15	2	-3	6	·
O=C(OCn1ncc(Cl)c(Cl)c1=O)c1ccccc1Cl	-8	102*	-4	9	1	4	64*
O=C(COc1ccccc1)NS(=O)(=O)c1ccccc1	0	·	·	·	·	·	·
COc1ccc(N2CCN(S(=O)(=O)CC34CCC(CC3=O)C4(C)C)CC2)cc1 (stereo not given)	10	·	·	·	·	·	·
N#CC(C#N)=C1C(=O)N(CCN2CCOCC2)c2ccccc21	3	86*	-50	-8	·	-1	1
CC1CCCC(NC(=O)c2ccc3snnc3c2)C1C (stereo not given)	-1	·	·	·	·	·	·
COc1ccccc1CNC(=O)c1cc(-c2ccncc2)nc2c(Cl)cccc12	0	·	·	·	·	·	·
CC1(C)OC(=O)N(Cc2ccco2)C1(C)O (stereo not given)	0	0	51*	0	1	7	·
COc1ccc(NC(=O)C(Cc2cc(C)cc(C)c2)C(C)C(=O)O)cc1 (stereo not given)	-2	·	·	·	·	·	·
NC(=O)COc1ccc2oc(-c3ccccc3)cc(=O)c2c1	·	81*	11	-2	1	17	26
O=C(c1cc(-c2ccc(F)cc2)no1)N1CCN(Cc2ccc3c(c2)OCO3)CC1	7	·	·	·	·	·	·
N#Cc1cccc(NCC(=O)Nc2ccc3c(c2)OCCO3)c1	-16	77*	-1	2	0	17	2
CNC(=O)c1cc(Nc2nnc(-c3ccc(O)cc3)c3ccccc23)ccc1OC	3	80*	-29	-2	0	27	2
CCN(CC(=O)Nc1c(F)cccc1F)C(=O)/C=C/c1cn(Cc2ccccc2)nc1-c1cccnc1	-2	·	·	·	·	·	·
CC(=O)N(C)c1ccc(NC(=O)Nc2ccc(C)c(C)c2)cc1	5	77*	-16	-2	0	-1	39
Cc1ccc2[nH]c3c(c2c1)CCc1cn[nH]c1-3	-21	89*	-7	92*	3	21	80*
Oc1[nH]c2ccccc2c1/C=N/c1nccs1	-30	76*	-21	-4	1	29	35
O=Nc1c2ccc[nH]c-2c2ccc([N+](=O)[O-])cc12	25	75*	-5	1	-1	21	0
Cc1ccc2c(c1)C(=C(C#N)C#N)C(=O)N2CCN1CCCCC1	5	90*	-69	6	·	12	39
Cc1ccc(C)c(SCC(=O)OC/C(O)=C(\C#N)c2nc3ccccc3[nH]2)c1	·	78*	-32	-2	0	32	29
Cc1cccc(C)c1NC(=S)N(Cc1ccccc1)Cc1cccs1	11	1	-31	-4	2	6	·
